Data from PubChem BioAssay AID488969 (Vanderbilt High Throughput Screening Facility, 2010).
Several values for one entry are separate records, joined by “and”; a condition that tells them apart may be missing. Identical values can stand only once. Whole data set: some 110,000 compounds, median “z-score” near -0.1, cut for the highest 2% near 2. The entries come from a sample that favours the highest values as a whole. Activity calls are given as the source filed them.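 The calls were made as follows: active = z-score in the third read window above 3 or below -3; inactive = the rest.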

target: Metabotropic glutamate receptor 8 (Rattus norvegicus) (UniProt P70579); experiment: rat mGluR8 modulators via GIRK flux, primary screen, cell-based, thallium flux, HTS (AID 488969); settings: HEK293 rat mGluR8, GIRK (G protein-gated inwardly rectifying potassium channel) thallium flux, FluoZin2; at 10 µM; stronger effect = higher value; submaximal glutamate (EC20) added with thallium
Sequence (P70579 whole entry, looked up): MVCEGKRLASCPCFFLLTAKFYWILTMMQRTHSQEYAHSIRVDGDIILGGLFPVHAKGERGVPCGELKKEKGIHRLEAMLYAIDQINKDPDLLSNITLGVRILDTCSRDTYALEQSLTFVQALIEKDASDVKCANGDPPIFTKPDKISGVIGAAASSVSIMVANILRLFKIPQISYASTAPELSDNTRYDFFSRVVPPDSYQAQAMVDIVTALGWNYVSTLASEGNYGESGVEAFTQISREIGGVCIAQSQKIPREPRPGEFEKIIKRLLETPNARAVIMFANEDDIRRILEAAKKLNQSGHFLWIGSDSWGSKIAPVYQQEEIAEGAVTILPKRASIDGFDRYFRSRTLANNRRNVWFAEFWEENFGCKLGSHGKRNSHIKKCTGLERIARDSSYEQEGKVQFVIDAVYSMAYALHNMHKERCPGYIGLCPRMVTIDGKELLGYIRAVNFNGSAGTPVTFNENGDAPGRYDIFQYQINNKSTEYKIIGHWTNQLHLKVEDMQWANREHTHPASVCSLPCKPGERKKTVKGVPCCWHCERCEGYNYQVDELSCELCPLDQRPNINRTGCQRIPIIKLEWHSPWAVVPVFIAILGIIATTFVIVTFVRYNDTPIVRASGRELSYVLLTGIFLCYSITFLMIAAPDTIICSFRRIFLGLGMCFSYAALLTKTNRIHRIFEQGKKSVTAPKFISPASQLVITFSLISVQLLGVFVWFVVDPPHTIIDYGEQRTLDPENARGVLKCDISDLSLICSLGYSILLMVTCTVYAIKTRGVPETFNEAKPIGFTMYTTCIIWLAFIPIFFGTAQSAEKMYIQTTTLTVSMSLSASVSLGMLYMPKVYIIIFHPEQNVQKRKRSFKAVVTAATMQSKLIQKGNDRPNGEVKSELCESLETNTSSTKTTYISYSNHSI

Compound | z-score
O=C(NCc1ccco1)c1sc2ccccc2c1Cl | -0.649
O=C(Nc1ccc2c(c1)OCO2)C1CC(c2ccc(Cl)cc2)=NO1 (centres undefined) | -0.0412
Cc1noc(C)c1S(=O)(=O)N1CCC(C(=O)N2CCN(C(=O)c3ccco3)CC2)CC1 | -0.53
O=C(C1CCCCC1)N1CCC(c2nc3ccccc3[nH]2)CC1 | -0.166
CCCC(=O)NC(=S)NNC(=O)c1ccc([N+](=O)[O-])cc1 | -0.394
Cc1csc(NC(=O)C2CCCN(S(=O)(=O)c3cnc[nH]3)C2)n1 (centres undefined) | 0.36
Cc1ccccc1NC(=O)COC(=O)CNC(=O)c1sc2ccccc2c1Cl | -1.08
Cc1cccc(NC(=O)c2sccc2-n2cccc2)c1C | -0.81
COC(=O)c1cc(C#N)c(N(C)Cc2ccccc2)nc1C | -0.154
Cc1cc(C(=O)NC(C)c2ccncc2)cs1 (centres undefined) | 2.05
COc1ccc(C(=O)COC(=O)CNC(=O)c2cc(OC)cc(OC)c2)cc1 | -0.208
CC(=O)c1ccc(NC(=S)N2CC(C)CC(C)C2)cc1 (centres undefined) | -0.208
CC1=CC(c2ccccc2)NC(=S)N1 (centres undefined) | -0.113
Cc1ncoc1C(=O)Nc1ccc(Oc2ccccc2)cc1 | 2.26
O=C(CCc1nc(-c2ccccc2F)no1)NC1CCN(Cc2ccccc2)CC1 | 0.608
CCc1ccc2nc(Nc3nc(COC)cc(=O)[nH]3)nc(C)c2c1 | 2.69
O=C(NC(=S)NC1CC1)c1cccnc1 | 0.798
N=c1c2c(-c3ccccc3)c(-c3ccccc3)n(Cc3ccccc3)c2ncn1CCCO | 4.35 (active)
O=C(CCCOc1ccccc1)Nc1nccs1 | -1.29
CC(C)C(c1nnnn1Cc1ccco1)N1CCN(C2CCCC2)CC1 (centres undefined) | -0.255
CC(C)n1c(-c2ccc(C(C)(C)C)cc2)n[nH]c1=S | 8.21 (active)
CCOc1cc(C)c(Cl)cc1S(=O)(=O)NCc1ccc2c(c1)OCO2 | -0.837
CN(C)CCNC(=O)C1CCCNC1=O (centres undefined) | 0.0264

Compound | z-score
Fc1cccc2sc(Nc3nc4ccccc4s3)nc12 | 2.21
Cc1nn(C(C)C(=O)O)c(=O)c2c1sc1ccccc12 (centres undefined) | -0.395
CC(C)CN1C(=O)/C(=C/c2cccs2)NC1=S | 15.8 (active)
CC(=O)NC(CC(=O)NC1CCCCCC1)c1ccccc1 (centres undefined) | 0.55
COC(=O)c1ccc2c(=O)n(CCO)c(=S)[nH]c2c1 | 0.000255
COc1ccc(NC(=S)NC(NC(=O)c2ccccc2Cl)C(Cl)(Cl)Cl)c([N+](=O)[O-])c1 (centres undefined) | -0.469
Cc1cccc(C)c1NC(=S)NC(=O)CCc1ccccc1 | 1.73
CCCN1CNC(=S)N(CC2CCCO2)C1 (centres undefined) | 0.136
CCOC(=O)Nc1cc2c(cc1C(C)=O)OCO2 | 0.657
COc1ccc(-c2nc(C#N)c(NCCCN(C)C)o2)cc1OC | 11.2 (active)
COc1ccc(Br)cc1S(=O)(=O)N1CCCC1 | -0.0684
Cc1c(NC(=O)CSc2nccn2C)c(=O)n(-c2ccccc2)n1C | -0.0895
Cc1nc2cc(C(=O)OCC(=O)Nc3cccc(Cl)c3)ccc2n1-c1ccccc1 | 2.18
Cc1ccc(NC(=O)COC(=O)C2CCC(=O)N2)c(S(=O)(=O)N2CCOCC2)c1 (centres undefined) | -0.196
CCOC(=O)C1C(=O)NC(N2CCOCC2)=NC1c1ccco1 (centres undefined) | -0.222
CS(=O)(=O)NCc1csc(-c2ccccc2)n1 | 2.26
COc1ccc(CSc2cccc3cccnc23)cc1[N+](=O)[O-] | 0.224
CCCCC(=O)Nc1ccc(C(=O)Nc2nnc(COC)s2)cc1 | -0.311
O=C(CC1NCCNC1=O)OCc1ccccc1 (centres undefined) | 0.419
Cc1ccc2c(c1)N(CC(=O)NCc1ccco1)C(=O)CO2 | -0.265
N=c1ncn(CC(O)CO)c2nc(N3CCOCC3)[nH]c12 (centres undefined) | -0.0516
Cc1cc(C)c(S(=O)(=O)c2ccccc2C)c(Cl)n1 | -0.119
COc1cccc(C(=O)N2N=C(c3cccc(OC)c3)CC2(O)C(F)(F)F)c1 (centres undefined) | 0.00352

Compound | z-score
CN(C(=O)c1ccccc1Cl)C1CCCCC1 | 0.549
O=C(Nc1ccccc1)c1sc(Cl)nc1-c1ccccc1 | -0.405
COc1nc(C#N)c(N2CCOCC2)o1 | -0.118
CC(C)c1ccc2c(c1)C(=O)NC(C)(C)C2 | -0.156
CCc1ccccc1NC(=S)NCc1ccc2c(c1)OCO2 | -0.0875
CN1C(=O)c2ccccc2C(C(=O)NCC2CCCO2)C1c1c[nH]c2ccccc12 (centres undefined) | -1.14
CCOc1cc(C)cc2oc(=O)cc(-c3ccccc3)c12 | 0.0205
Cc1cc(NC(=O)CCC(=O)NNC(=O)c2ccc(C(C)(C)C)cc2)no1 | -0.141
Cc1cccc(-n2c(SCC(=O)Nc3ncc(Cl)cc3Cl)nc3ccccc32)c1 | -0.585
CCC(=O)Nc1ccc(NC(=S)Nc2ccccc2)cc1 | -0.362
S=c1[nH]nc(-c2ccccn2)n1/N=C/c1ccc(Br)s1 | 5.6 (active)
CCOC(=O)c1ccc2ncc(C(=O)OCC)c(NCCN(C)C)c2c1 | -0.571
CCOC(=O)c1cnn2c1[nH]c(=O)c1ccccc12 | 1.54
COc1cc(O)oc1C=Nc1ccc(Cl)cc1 | -0.289
O=C(Nc1ccccc1-c1nc2ccccc2s1)c1ccco1 | -0.0204
Cc1nn(CCc2n[nH]c(=S)n2C2CCCCC2)c(C)c1Br | -0.451
CCN1CCN(C(CNC(=O)c2ccc3c(c2)OCO3)c2cccnc2)CC1 (centres undefined) | -0.319
COc1cccc(C(=O)Nc2nc(-c3ccccc3)c(-c3ccccc3)o2)c1 | 7.83 (active)
COc1ccc(CCN(Cc2cccs2)S(=O)(=O)c2ccc(S(=O)(=O)N3CCC(C)CC3)cc2)cc1OC | -0.101
CC(=NC1CC1)c1c(-c2ccccc2)[nH]n(-c2nc3ccccc3s2)c1=O | -0.25
COC(=O)Sc1nc(N2CCOCC2)c2c(c1C#N)CC(C)(C)OC2 | -2.52
OCCCN=c1cc(-c2ccccc2)oc2ccc(Cl)cc12 | 3.32 (active)
CCCCNC(=O)/C=C/c1cccs1 | -0.364

Compound | z-score
O=C(CN1C(=O)NC2(CCCC2)C1=O)Nc1ccc(F)cc1 | 0.19
COC(=O)c1ccc(NC(=S)Nc2ccccc2)cc1 | 0.0759
Cn1c(SCc2cc(=O)[nH]c3ccccc23)nnc1-c1ccco1 | -0.244
COc1ccccc1Nc1nnc(SCC(=O)NC(=O)Nc2ccc3c(c2)OCCO3)s1 | -0.138
CN(C)Cc1ccccc1C1(O)c2ccccc2CSc2ccccc21 (centres undefined) | -0.164
Cc1ccc(C(C(=O)NCC2CCCO2)N(Cc2ccccc2F)C(=O)Cn2nnc(-c3cccs3)n2)cc1 (centres undefined) | -0.157
O=C(NNC(=S)NCc1ccccc1)c1ccc(OC(F)F)cc1 | 2.12
COc1ccccc1NC(=O)Cc1nn(C)c(=O)c2ccccc12 | -0.677
CCOC(=O)N1CCC(N2C(=O)c3ccccc3C2Nc2ccc3c(C)cc(=O)oc3c2)CC1 (centres undefined) | 4.01 (active)
CCn1c(SCC(=O)OC)nc2sc3c(c2c1=O)CCC3 | -0.399
COc1ccc(NC(=O)CCCn2c(=S)[nH]c3ccccc3c2=O)cc1 | -0.514
CNc1ccc(Br)cc(C(=O)/C=C/c2ccc(OC)cc2OC)c1=O | -0.255
Cc1ccc(S(=O)(=O)NC2CCCC2)cc1C | -0.157
CCCCn1c(CN2CCN(c3ccc(F)cc3)CC2)nc2c1c(=O)n(C)c(=O)n2C | -0.751
COc1cc(C)c(NC(=S)Nc2cccc(Cl)c2)cc1OC | 0.0992
CCCC(=O)Nc1ccc(C(=O)N/N=C2\CC(=O)CC(C)(C)C2)cc1 | -0.113
CC1CCN(CCCOc2ccc(OCc3ccccc3)cc2)CC1 | 0.441
C=CCOc1cccc(C2/C(=C(/O)c3ccccc3)C(=O)C(=O)N2CCN2CCOCC2)c1 (centres undefined) | -0.193
O=C(Cc1cc(=O)[nH][nH]1)N/N=C/C(Cl)=C/c1ccccc1 | -0.191 and -0.199
CS(=O)(=O)Nc1ccc(C(=O)NCCC2=CCCCC2)cc1 | 1.28
CC(C)(Oc1ccc(Cl)cc1)C(=O)NCc1ccncc1 | 0.181
O=C(Cc1ccccc1)Nc1nc(-c2cccs2)cs1 | 2.99
Cc1ccc(C2CC2C(=O)NNC(=S)Nc2cccc(C)c2)cc1 (centres undefined) | 3.29 (active)

Compound | z-score
CCCOC(=O)c1ccc(NC(=O)c2ccoc2C)cc1 | 2.24
CCCn1c(SCC(=O)N2CCN(c3ccccc3)CC2)nc2ccccc2c1=O | -0.496
COc1ccc(OC)c(NC(=O)CSc2ncccn2)c1 | -0.134
CCCn1nc(C(=O)NCCN2CCOCC2)c2ccccc2c1=O | 0.608
Cc1csc(NC(=O)CSc2nc3ccccc3s2)n1 | -0.293
c1ccc(COc2ccc(OCCCN3CCCC3)cc2)cc1 | 0.306
CCOC(=O)C1=C(c2ccccc2)Nc2c(c(=O)n(C)c(=O)n2C)C1c1ccc(O)c(OC)c1 (centres undefined) | 0.108
COCCCNS(=O)(=O)c1ccc(SC)cc1 | -0.232
CN(C)C(C)(C)C#CCCCCC#CC(C)(C)N(C)C | -0.195
COC(=O)C1=NN(C(=O)c2ccc(C)cc2)C(O)(c2ccc(Cl)cc2)C1 (centres undefined) | 8.48 (active)
CCCOc1ccc(-c2csc(N)n2)cc1[N+](=O)[O-] | -0.349
Cc1ccc(/C=C/C(=O)NC(=S)N2CCN(C)CC2)cc1 | -0.241
N#Cc1cc2c(nc1SCC(N)=O)CCCCC2 | -0.0763
CCN(CC)C(=O)CSCc1cnn(-c2ccccc2)c1-n1cccc1 | 0.216
CCCn1nnc(NC(=O)c2ccc(Cl)cc2Cl)n1 | -0.0896
S=c1[nH]nc(COc2ccccc2)n1/N=C/c1cccs1 | 0.649
O=c1c2ccccc2nc(COc2ccccc2)n1/N=C/c1c[nH]c2ccccc12 | -0.533
COc1cccc(-c2nnc(Nc3nc4c(F)cccc4s3)o2)c1 | 17.4 (active)
COc1ccc(-c2noc(-c3cc(Cl)ccc3Cl)n2)cc1OC | 3.41 (active)
COc1ccc(Cn2cnc3sccc3c2=O)cc1 | -0.167
CCCCCCOC(=O)C(C#N)c1nc2ccccc2nc1N1CCN(C)CC1 (centres undefined) | 2.73
CN1CCN(c2ccccc2NC(=O)c2ccc(-c3cccc([N+](=O)[O-])c3)o2)CC1 | -0.00188
